The record followed here is ChEMBL document CHEMBL3988442, “University of Dundee, Small-Polar-MMV Screening Library” (2021).

Common to all, as to set-up: scale not given: direction of the effect not stated beside the values
The target of assay [1] is Protein translocase subunit SecA (Escherichia coli (strain K12)) (UniProt P10408). In words: Assay to Identify E. coli SecA ATPase Inhibitors. In kind it is functional. The conditions noted are these: 30 µM.
The target of assay [2] is T1, Ubiquitin-activating enzyme e1, putative (Leishmania donovani (strain BPK282A1)) (UniProt E9BSI1).
T1 sequence (whole entry): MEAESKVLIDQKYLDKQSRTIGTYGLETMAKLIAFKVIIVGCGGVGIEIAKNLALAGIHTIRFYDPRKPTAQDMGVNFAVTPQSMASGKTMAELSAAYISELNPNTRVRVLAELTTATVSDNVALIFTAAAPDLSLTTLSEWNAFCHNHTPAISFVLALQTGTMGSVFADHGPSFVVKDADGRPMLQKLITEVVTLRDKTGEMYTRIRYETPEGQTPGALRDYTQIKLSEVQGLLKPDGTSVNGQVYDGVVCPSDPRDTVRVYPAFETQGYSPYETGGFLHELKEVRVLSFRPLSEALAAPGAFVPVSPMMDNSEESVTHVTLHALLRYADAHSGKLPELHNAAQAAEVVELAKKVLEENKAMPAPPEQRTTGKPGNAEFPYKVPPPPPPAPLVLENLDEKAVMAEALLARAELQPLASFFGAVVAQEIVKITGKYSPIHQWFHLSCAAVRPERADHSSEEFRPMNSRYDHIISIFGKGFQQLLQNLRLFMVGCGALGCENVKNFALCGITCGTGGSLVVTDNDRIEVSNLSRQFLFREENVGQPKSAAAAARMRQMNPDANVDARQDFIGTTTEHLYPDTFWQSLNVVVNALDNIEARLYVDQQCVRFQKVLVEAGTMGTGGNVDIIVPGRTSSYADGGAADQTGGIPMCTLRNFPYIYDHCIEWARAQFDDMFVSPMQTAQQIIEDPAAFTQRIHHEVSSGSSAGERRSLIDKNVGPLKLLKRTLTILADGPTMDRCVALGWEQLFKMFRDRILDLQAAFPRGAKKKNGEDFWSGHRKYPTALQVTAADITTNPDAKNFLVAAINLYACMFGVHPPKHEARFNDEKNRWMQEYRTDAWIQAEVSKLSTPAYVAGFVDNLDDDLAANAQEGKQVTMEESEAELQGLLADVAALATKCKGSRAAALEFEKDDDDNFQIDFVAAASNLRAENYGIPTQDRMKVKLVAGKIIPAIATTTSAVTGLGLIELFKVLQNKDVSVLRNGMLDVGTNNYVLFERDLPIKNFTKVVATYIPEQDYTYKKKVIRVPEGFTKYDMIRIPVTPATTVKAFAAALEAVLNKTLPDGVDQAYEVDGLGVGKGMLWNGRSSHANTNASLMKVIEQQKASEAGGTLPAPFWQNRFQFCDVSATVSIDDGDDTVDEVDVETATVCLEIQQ
In words: Leishmania donovani Ubiquitin Activating Enzyme (LdE1). The assay is classed as functional. The conditions noted are these: 30 µM.

In assay [3] the target is AMP-activated protein kinase, AMPK (Homo sapiens) (UniProt P54646+O43741+P54619+Q9UGJ0+Q9Y478+Q13131+Q9UGI9). Kind of assay: AMP-dependent Kinase enzyme assay. An in vitro enzyme assay that detects ADP turnover that is directly proportional to AMPK activity. This uses naive AMPK that is activated during the assay with MK-8722. Particulars: 30 µM. The assay is classed as functional.

Assay [4] deals with Sialic acid-binding Ig-like lectin 9 (Homo sapiens) (UniProt Q9Y336). In words: Hs-Siglec9 ALPHAscreen SOP 20170721. The conditions noted are these: 10 µM.
The next assay relates to Trypanosoma cruzi. Kind of assay: Trypanosoma cruzi phosphomannomutase and mannose-1-phosphate guanylyltransferase assay. Particulars: 10 µM. The assay is classed as functional.
The target in assay [5] is T2, Arginase-2, mitochondrial (Homo sapiens) (UniProt P78540).
T2 sequence (whole entry): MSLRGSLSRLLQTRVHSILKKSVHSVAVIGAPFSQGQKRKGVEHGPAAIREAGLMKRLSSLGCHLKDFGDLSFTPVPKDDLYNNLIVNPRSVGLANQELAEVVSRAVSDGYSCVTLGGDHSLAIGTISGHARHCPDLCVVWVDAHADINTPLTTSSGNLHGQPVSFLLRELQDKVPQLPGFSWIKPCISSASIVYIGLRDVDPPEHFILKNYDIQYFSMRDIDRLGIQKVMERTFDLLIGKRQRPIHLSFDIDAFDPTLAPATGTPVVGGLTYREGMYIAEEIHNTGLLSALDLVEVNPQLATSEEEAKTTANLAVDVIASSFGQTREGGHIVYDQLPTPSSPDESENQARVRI
Kind of assay: in vitro enzyme assay to detect the production of urea directly proportional to the activity of Arginase II. Also: in the data most compounds retested in dose-response had high values. In kind it is functional. The conditions noted are these: 33.3 µM.

Assay [6] concerns the target T3, Proteasome subunit beta (Trypanosoma cruzi) (UniProt O96673).
T3 sequence (whole entry): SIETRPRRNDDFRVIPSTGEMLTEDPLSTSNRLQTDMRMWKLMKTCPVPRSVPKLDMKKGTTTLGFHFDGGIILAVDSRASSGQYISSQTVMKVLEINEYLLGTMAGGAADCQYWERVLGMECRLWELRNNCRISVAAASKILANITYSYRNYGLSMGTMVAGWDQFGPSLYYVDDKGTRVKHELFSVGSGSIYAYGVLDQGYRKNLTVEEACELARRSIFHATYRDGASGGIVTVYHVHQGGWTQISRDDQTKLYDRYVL
In words: Trypanosoma cruzi proteasome chymotrypsin-like activity (TcProtChymo) assay. Also: in the data most compounds retested in dose-response had high values. The assay is classed as functional. Particulars: 9.37 µM.

The species named for a further assay is Homo sapiens. Kind of assay: To identify inhibition of the IFN signalling (Jak-Stat) pathway via expression of an eGFP reporter gene under the control of an IFN-stimulated response element (ISRE) containing MxA promoter. In kind it is functional. The conditions noted are these: 30 µM. Background: In a reporter assay the amount or activity of a reporter protein is the signal.

Assay [7] deals with T4, Tyrosyl-tRNA synthetase, putative (Trypanosoma cruzi (strain CL Brener)) (UniProt Q4DSP6).
T4 sequence (whole entry): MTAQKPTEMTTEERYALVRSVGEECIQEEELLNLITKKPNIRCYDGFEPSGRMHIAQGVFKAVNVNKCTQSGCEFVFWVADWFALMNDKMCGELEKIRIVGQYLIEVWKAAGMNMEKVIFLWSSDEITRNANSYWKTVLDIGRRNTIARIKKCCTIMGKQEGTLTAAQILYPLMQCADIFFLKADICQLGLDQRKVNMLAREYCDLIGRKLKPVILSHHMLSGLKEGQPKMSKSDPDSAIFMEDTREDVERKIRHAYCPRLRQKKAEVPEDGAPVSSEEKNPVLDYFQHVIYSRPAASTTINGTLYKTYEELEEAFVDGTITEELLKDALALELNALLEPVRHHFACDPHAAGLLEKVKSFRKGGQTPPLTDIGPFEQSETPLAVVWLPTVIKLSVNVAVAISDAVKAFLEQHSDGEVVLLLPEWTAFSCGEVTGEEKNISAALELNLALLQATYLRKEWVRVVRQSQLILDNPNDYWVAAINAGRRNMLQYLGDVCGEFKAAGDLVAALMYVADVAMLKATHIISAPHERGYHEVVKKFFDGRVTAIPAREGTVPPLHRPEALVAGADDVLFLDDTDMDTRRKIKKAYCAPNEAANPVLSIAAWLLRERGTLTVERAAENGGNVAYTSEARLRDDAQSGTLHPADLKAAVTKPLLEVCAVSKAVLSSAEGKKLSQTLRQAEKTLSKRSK
Kind of assay: Trypanosoma cruzi tyrosyl tRNA synthetase (TcYRS) _High Tyrosine SOP. Also: in the data most compounds retested in dose-response had high values. In kind it is functional. The conditions noted are these: 30 µM.

The target of assay [8] is T4, Tyrosyl-tRNA synthetase, putative (Trypanosoma cruzi (strain CL Brener)). Kind of assay: Trypanosoma cruzi tyrosyl tRNA synthetase (TcYRS) SOP. Particulars: 30 µM. In kind it is functional.
Assay [9] deals with Chromo domain-containing protein 1 (Saccharomyces cerevisiae (strain ATCC 204508 / S288c) (Baker's yeast)) (UniProt P32657). In words: ScCHD-1 Enzyme Inhibition Assay. Also: in the data most compounds retested in dose-response had high values. The assay is classed as functional. Particulars: 30 µM.

For some assays here: Results with a measured potency or affinity are listed apart.

Sialic acid-binding Ig-like lectin 9 (Homo sapiens), sequence (Q9Y336 whole entry): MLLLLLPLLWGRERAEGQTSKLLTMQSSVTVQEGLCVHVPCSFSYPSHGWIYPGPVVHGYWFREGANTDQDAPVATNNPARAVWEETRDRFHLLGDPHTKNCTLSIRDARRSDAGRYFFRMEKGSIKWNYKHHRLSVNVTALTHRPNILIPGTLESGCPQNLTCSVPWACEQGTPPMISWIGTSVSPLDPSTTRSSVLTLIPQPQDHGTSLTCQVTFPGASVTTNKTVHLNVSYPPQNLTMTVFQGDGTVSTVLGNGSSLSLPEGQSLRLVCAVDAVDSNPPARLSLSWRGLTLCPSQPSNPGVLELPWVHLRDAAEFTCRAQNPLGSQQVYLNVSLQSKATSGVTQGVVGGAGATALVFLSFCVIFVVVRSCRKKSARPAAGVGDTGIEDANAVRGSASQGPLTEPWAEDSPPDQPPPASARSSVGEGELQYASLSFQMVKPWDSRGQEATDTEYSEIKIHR
Protein translocase subunit SecA (Escherichia coli (strain K12)), sequence (P10408 whole entry): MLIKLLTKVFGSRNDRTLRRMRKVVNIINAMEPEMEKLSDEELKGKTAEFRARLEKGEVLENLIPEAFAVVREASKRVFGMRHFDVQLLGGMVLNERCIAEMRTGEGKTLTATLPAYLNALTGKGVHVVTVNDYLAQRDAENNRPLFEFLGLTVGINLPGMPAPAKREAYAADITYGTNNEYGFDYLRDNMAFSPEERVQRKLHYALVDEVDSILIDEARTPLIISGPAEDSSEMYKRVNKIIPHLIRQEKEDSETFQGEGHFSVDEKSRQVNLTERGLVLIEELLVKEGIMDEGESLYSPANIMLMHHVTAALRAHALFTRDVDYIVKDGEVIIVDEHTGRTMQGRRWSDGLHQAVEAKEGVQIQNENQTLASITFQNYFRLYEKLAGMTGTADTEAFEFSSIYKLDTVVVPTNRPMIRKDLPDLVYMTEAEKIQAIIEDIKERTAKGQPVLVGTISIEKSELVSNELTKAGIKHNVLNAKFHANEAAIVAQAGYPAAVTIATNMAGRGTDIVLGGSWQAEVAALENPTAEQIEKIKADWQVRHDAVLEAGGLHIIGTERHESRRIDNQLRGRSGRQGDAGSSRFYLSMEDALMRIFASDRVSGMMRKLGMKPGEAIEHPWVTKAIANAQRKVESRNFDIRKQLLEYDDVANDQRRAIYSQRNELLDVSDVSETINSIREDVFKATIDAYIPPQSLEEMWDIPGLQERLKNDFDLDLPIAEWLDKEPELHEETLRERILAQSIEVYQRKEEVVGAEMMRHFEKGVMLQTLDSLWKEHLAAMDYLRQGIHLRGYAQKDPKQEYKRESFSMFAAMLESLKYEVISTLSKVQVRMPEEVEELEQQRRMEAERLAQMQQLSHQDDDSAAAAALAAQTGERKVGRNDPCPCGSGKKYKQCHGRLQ
Chromo domain-containing protein 1 (Saccharomyces cerevisiae (strain ATCC 204508 / S288c) (Baker's yeast)), sequence (P32657 whole entry, the tested form may be a part): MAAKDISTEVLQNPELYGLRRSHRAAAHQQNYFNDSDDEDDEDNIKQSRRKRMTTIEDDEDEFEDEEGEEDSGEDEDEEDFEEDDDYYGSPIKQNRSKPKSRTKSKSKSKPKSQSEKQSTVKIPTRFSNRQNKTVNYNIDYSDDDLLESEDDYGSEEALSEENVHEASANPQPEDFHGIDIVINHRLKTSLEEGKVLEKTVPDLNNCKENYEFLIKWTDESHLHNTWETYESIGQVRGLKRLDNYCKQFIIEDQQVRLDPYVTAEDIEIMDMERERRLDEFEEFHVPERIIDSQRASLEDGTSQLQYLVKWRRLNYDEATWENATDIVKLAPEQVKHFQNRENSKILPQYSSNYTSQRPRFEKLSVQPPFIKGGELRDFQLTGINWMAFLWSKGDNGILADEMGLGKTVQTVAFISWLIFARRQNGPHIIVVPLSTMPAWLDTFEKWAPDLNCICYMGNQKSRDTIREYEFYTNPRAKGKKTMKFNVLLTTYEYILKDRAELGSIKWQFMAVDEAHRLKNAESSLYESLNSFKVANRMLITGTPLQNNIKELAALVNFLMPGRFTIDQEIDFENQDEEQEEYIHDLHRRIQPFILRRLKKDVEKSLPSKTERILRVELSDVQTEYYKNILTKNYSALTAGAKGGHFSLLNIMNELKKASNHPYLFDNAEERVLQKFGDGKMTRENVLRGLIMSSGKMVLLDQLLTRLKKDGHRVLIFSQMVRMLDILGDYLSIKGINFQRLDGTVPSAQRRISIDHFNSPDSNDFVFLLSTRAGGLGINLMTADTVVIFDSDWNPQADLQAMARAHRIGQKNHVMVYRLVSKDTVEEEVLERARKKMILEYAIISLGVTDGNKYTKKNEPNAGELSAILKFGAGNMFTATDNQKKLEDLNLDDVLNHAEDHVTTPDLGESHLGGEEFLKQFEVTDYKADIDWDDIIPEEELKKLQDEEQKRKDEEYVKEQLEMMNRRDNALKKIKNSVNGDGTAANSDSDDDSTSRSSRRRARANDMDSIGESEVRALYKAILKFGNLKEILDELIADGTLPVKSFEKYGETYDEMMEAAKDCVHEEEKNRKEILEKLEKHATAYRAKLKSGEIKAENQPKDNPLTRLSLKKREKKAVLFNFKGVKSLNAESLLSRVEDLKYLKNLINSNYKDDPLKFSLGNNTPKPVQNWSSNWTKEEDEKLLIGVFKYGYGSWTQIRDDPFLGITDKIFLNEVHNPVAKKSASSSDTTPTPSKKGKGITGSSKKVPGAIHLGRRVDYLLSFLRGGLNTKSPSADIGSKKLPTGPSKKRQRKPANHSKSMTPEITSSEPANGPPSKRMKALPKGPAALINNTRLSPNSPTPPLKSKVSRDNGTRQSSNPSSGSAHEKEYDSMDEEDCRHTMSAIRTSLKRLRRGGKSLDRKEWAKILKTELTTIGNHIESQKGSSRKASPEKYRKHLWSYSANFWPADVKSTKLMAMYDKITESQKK

With `COc1ncccc1C(=O)N1CCC(CNC(C)=O)CC1`, the Percent Effect in [1] is -4.18%; in assay [2], 5.33%; in [3], -0.618%; in [4] it was 3.6%; in the assay with Trypanosoma cruzi, -2.43%; in assay [5], 1.56%. For the same compound, the Percent Effect in assay [6] is 6.28%; in the assay filed under Homo sapiens, -6.88%; in assay [7] it was 4.92%; in assay [8], 13.6%; in assay [9], -5.96%.

Take `Cc1cnn(CC2CCCN2Cc2nnc(Cc3ccccc3)o2)c1` (stereo not given): the Percent Effect in assay [1] is -4.98%; in assay [2] it was 10.8%; in [3] it was -8.22%; in assay [4], -3.85%; in the assay on Trypanosoma cruzi, -9.15%; in assay [5] it was 6.81%. In addition, the Percent Effect was 3.96% in assay [6]; 19.9% in the assay listed under Homo sapiens; 4.43% in [7]; 3.7% in assay [8]; -4.25% in assay [9].

In the case of `CC(C)c1cc(NC(=O)c2ccc(C(=O)NC(C)(C)C)cc2)[nH]n1`, the Percent Effect is -6.52% in assay [1]; 23.4% in assay [2]; 112% in [3]; -4.38% in [4]; -3% in the assay on Trypanosoma cruzi; 0.712% in [5]. Also, the Percent Effect was 0.169% in [6]; 53% in the assay filed under Homo sapiens; 6.8% in assay [7]; 24.4% in assay [8]; -4.07% in assay [9].

As for `O=C(NCc1cc[nH]n1)NCC(c1ccco1)N1CCCC1` (stereo not given), the Percent Effect in [1] was -3.53%; in [2], 8.11%; in [3] it was -2.2%; in [4] it was 17.4%; in the assay with Trypanosoma cruzi, 1.66%; in assay [5], -0.744%. Also, the Percent Effect is 12.4% in assay [6]; 7.09% in the assay listed under Homo sapiens; 5.38% in [7]; 11.1% in [8]; -2.11% in [9].

Regarding `CCS(=O)(=O)N1Cc2nccn2CC(COc2cccnc2)C1` (stereo not given), the Percent Effect in [1] is -5.39%; in assay [2], 10.7%; in assay [3], -4.67%; in assay [4], 3.69%; in the assay on Trypanosoma cruzi it was 3.48%; in [5], -35.7%. Also, the Percent Effect in [6] is 15.4%; in the assay listed under Homo sapiens, 3.42%; in [7], 7.29%; in assay [8], 12.5%; in assay [9], -8.7%.

As for `Cc1cccc(-c2ccc(C(=O)NCCN(C)C3CC3)c(=O)[nH]2)c1`, the Percent Effect is -4.4% in assay [1]; 0% in [2]; -7.73% in assay [3]; -0.0788% in assay [4]; -4.43% in the assay on Trypanosoma cruzi; 4.41% in assay [5]. Besides, the Percent Effect in assay [6] is -0.721%; in the assay listed under Homo sapiens, 19%; in assay [7], 0.493%; in [8], 6.17%; in assay [9], -1.94%.

For the compound `COc1ccc2c(c1)CN(Cc1nc3ccsc3c(=O)[nH]1)CC2`, the Percent Effect is -2.79% in [1]; -5.06% in assay [2]; -0.628% in assay [3]; 14.2% in [4]; -1.79% in the assay with Trypanosoma cruzi; 1.9% in [5]. Also, the Percent Effect in assay [6] came out at 2.05%; in the assay filed under Homo sapiens it was 24.5%; in assay [7], 3.45%; in assay [8], 1.27%; in assay [9], 21.3%.

In the case of `CC(C)C(C)NC(=O)Nc1ccccc1CN1CCOCC1` (stereo not given), the Percent Effect in assay [1] was -7.45%; in assay [2], 2.7%; in assay [3], 0.895%; in assay [4] it was 4.22%; with Trypanosoma cruzi, 1.47%; in assay [5], 2.23%. The Percent Effect in assay [6] was 2.66%; in the assay filed under Homo sapiens, -10.3%; in assay [7] it was 6.45%; in assay [8] it was 11.1%; in assay [9] it was -3.52%.

In the case of `Cc1cc(S(=O)(=O)N2CCC(S(C)(=O)=O)CC2)ccc1F`, the Percent Effect is -4.08% in assay [1]; 5.2% in [2]; 6.02% in assay [3]; 4.37% in [4]; -0.493% in the assay with Trypanosoma cruzi; 8.39% in assay [5]. The Percent Effect was -2.96% in [6]; 14.6% in the assay listed under Homo sapiens; 4.23% in assay [7]; 11.5% in assay [8]; -5.25% in [9].

Regarding `Cc1csc(C2CCCN(C(=O)c3cnc4n[nH]c(C)c4c3)C2)n1` (stereo not given), the Percent Effect in assay [1] is -3.7%; in assay [2] it was 10.8%; in assay [3], -5.48%; in assay [4], 6.11%; with Trypanosoma cruzi, 2.36%; in [5], -2%. The Percent Effect in [6] was 2.7%; in the assay listed under Homo sapiens it was 16.8%; in [7] it was 7.39%; in [8], 18.5%; in assay [9] it was -8.83%.
